Source: PubChem (National Center for Advancing Translational Sciences (NCATS))
NS1 inh = influenza NS1 inhibition; Potency, µM (top dose mostly 46.1 µM), for the others: top-dose activity, positive = more growth; actives 0.4% (n = 270,000); AID 2326; calls by dose curve; further: actives are rising curves; nearly all actives have a fitted effect of over 50% in size
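A cell-based growth assay was used: compounds that relieve NS1-induced slow growth of budding yeast raise OD600. Assay medium was yeast nitrogen base with ammonium sulphate and -URA supplement, pH 6.0, with 2% galactose.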
SARS PLP yeast = inhibitors of SARS-CoV papain-like protease in yeast | S. cerevisiae expressing SARS-CoV PLpro, growth rescue | Potency, µM (series often up to 32.9 µM), for inactives: top-dose activity, positive = growth rescue, usual class: activators | actives 0.19% (n = 330,000); calls by dose curve; further: 0% is about no effect; nearly all actives have a fitted effect of over 55% in size
Pf growth 96h = P. falciparum growth inhibition at 96 hours | P. falciparum luciferase reporter growth, 96 h | Potency, µM (top dose mostly 28.7 µM), for the others: at the top dose activity change, negative = inhibition, most hits filed as inhibitors | actives 6.9% (n = 320,000) | AID 504834; further: on the % scale 0 is the no-effect control and ±100 the full control effect
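Cell-based qHTS: luciferase-tagged P. falciparum in erythrocytes (2% hematocrit, 0.05% parasitemia final) incubated with compounds for 96 hours, 37 C, 5% CO2; luciferase detection reagent then added and luminescence measured.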
Pf growth 48h = inhibits P. falciparum growth in the first generation, 48 h; P. falciparum luciferase growth in erythrocytes, 48 h; Potency, µM (series often up to 28.7 µM), for the others: at the top dose activity change, negative = inhibition, actives largely listed as inhibitors; actives 5.9% (n = 310,000); AID 504832; further: on the % scale 0 is the no-effect control and ±100 the full control effect
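Compounds are pin-transferred into medium, infected erythrocytes (2% hematocrit, 0.1% parasitemia final) are added, and plates sit one parasite generation at 37 C in 5% CO2. Detection reagent is then added and luminescence measured.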
Numbers without * were called inactive; ? = inconclusive; . = not tested or not shown; [ ] = remark or other dose. Sampled rows, rich in hits. Any-hit rate of the full collection: about 10%. Unless noted, the call rests on the fitted dose curve; in most records, active means well fitted inhibition curve with a large enough effect; inconclusive means small, poorly fitted or top-dose-only effect, or another doubt; inactive means no such curve, though single readings can be large or run the other way. Potency means the concentration at half of the fitted maximal effect.

SMILES	NS1 inh	SARS PLP yeast	Pf growth 96h	Pf growth 48h
COc1ccc(C(=O)CSc2nnc(C3CCCCC3)n2N)c(OC)c1	-1%	-8%	9.3µM*	0%
N#C/C(C(=O)NCc1ccco1)=C1/SC=C(c2ccccc2)N1c1ccccc1	12%	7%	5.2µM*	0%
Cc1cccc(C)c1NC(=O)CN(C)CC(=O)c1c(N)n(Cc2ccccc2)c(=O)n(C)c1=O	.	-1%	-12%	12µM*
COc1ccc(Cl)cc1S(=O)(=O)N(C)CC(=O)NCc1ccc2c(c1)OCO2	-5%	0%	?	10%
O=C(Nc1ccc(C(=O)NCCCN2CCN(c3ccc(F)cc3)CC2)cc1)C1=CSCCO1	2%	1%	12µM*	?
Cc1ccccc1NC(=O)N1C2CCCC1CC(NC(=O)C1CC1)C2 (stereo not drawn)	-12%	2%	9.3µM*	0%
Cc1ccc(S(=O)(=O)NNC(=O)c2ccncc2)cc1[N+](=O)[O-]	8%	-3%	1.9µM*	-5%
CC(C)Oc1ccc(CNC(=O)Cn2c(=O)c3cccn3c3cccnc32)cc1	-1%	-4%	15µM*	17%
CC1C(=O)N2CCCc3cc(NC(=O)C(=O)NCc4ccc5c(c4)OCO5)cc1c32 (stereo not drawn)	.	1%	7.4µM*	8.3µM*
O=C(NCc1ccccc1Cl)[C@@H]1CCCN1S(=O)(=O)c1ccc(Cl)cc1	.	10%	.	.
COc1ccc(S(=O)(=O)N2CCN(c3nc4ccccc4nc3-n3nc(C)cc3C)CC2)cc1	-42%	5%	9.3µM*	?
OC1CCN(C(c2ccc3ncccc3c2)c2nnnn2C2CCCCC2)CC1 (stereo not drawn)	-7%	-1%	0%	?
Cc1cc(=O)oc2c(C)c(OCC(=O)N3CCN(c4ccccc4)CC3)ccc12	2%	19%	-5%	-8%
CCC1Oc2ccc(C)cc2N(CC(=O)N2CCCC2)C1=O (stereo not drawn)	2%	5%	?	10%
CCOc1cc(/C=C2/C(=O)ON=C2C)ccc1O	4%	2%	0.093µM*	12%[0.00184 µM]
O=C(CSCc1ccccc1)N/N=C/c1ccccc1OCc1ccccc1	-24%	-6%	?	?
COc1cc(NS(=O)(=O)c2ccc(NC(=O)COc3ccc(C)cc3C)cc2)nc(OC)n1	26%	-2%	0%	7%
COc1cccc(/C=N/Nc2nn3cnnc3c3ccccc23)c1O	13%	-3%	0.33µM*	?
Cc1cc(OCC(=O)NCCN2CCOCC2)c2c(C)c(C)c(=O)oc2c1	-1%	-1%	6%	15%
NS(=O)(=O)c1cc2c(cc1C(F)(F)F)N[C@H](Cc1ccccc1)NS2(=O)=O	.	.	-8%[12.8 µM]	-13%[12.8 µM]
O=C(O)CCSc1nnc(SCC(=O)NCC(F)(F)F)s1	7%	26%	16%	4%
CC(=O)Nc1cccc(C(=O)OCC(=O)NCc2ccc(F)cc2)c1	.	0%	33%	13µM*
CCC/C=C(\CCC)C(NS(=O)(=O)c1ccc(C(F)(F)F)cc1)c1ccccc1 (stereo not drawn)	-43%	-28%	7.4µM*	9.3µM*
CCN(CC)S(=O)(=O)c1ccc(OCC(=O)NCc2ccccc2)cc1	-17%	0%	9.3µM*	?
CC#CC(=O)N1CCC(n2nccc2NC(=O)c2ccc3c(c2)OCO3)CC1	3%	2%	?	-16%
SMILES	NS1 inh	SARS PLP yeast	Pf growth 96h	Pf growth 48h
CCc1cc2cc(C(=O)Nc3ccccc3F)sc2s1	4%	-3%	9.3µM*	204%
CCOC(=O)[C@H]1[C@H]2COc3ccc(OC)cc3[C@@H]2N2C(=O)CN(Cc3ccc(C)cc3)C(=O)[C@@]12C	.	3%	3.7µM*	10µM*
CSCC[C@H](NC(=O)[C@H]1CC[C@H](CNC(=O)[C@@H](N)Cc2ccccc2)CC1)C(=O)O	1%	0%	-1%	24%
Cc1ccc2oc(C(=O)Nc3ccc(S(=O)(=O)Nc4ncccn4)cc3)c(C)c2c1	-4%	0%	?	-1%
Cc1nc2ncnn2c(C)c1CCC(=O)NCc1ccccc1	11%	-1%	6%	3%
CCCCCCCCCCOC(=O)Cn1c(COc2ccccc2)[n+](C)c2ccccc21	-1%	-8%	?	?
COc1ccc(Cn2c(CCC(=O)Nc3ccccc3)nc3cccnc32)cc1	3%	1%	?	-14%
CCC(=O)N1CCN(c2ccc(NC(=O)c3cc4ccccc4o3)cc2Cl)CC1	-2%	-19%	-2%	?
Cc1ccc(C(C(=O)NC2CCCC2)N2CCCCC2)cc1 (stereo not drawn)	-7%	11%	1.9µM*	?
O=S(=O)(c1ccccc1)N(CC(O)COc1ccccc1)c1ccccc1 (stereo not drawn)	-5%	0%	-1%	-15%
CCC(OC(=O)c1ccco1)C(=O)NC1CCCC1 (stereo not drawn)	-16%	-1%	3%	26%
C=C[C@@H]1c2c(F)cccc2N(S(=O)(=O)c2ccc(C)cc2)[C@H](c2ccc(OC(C)=O)cc2)C1(C#N)C#N	.	3%	2.6µM*	1.7µM*
CC(C)CC(COCc1cccc(Cl)c1)N1CCN(C(=O)c2cccc(C(F)(F)F)c2)CCC1=O (stereo not drawn)	-30%	0%	10µM*	?
CCOC(=O)C1=C(C)N=C2c3ccccc3C(=O)C2C1c1ccc(Cl)cc1 (stereo not drawn)	21%	-12%	10µM*	10µM*
COc1ccc(S(=O)(=O)N2CCOCC2)cc1NC(=O)CN1CCC(Cc2ccccc2)CC1	-30%	1%	4.7µM*	12µM*
CC(C)(C)c1cc(C(=O)NNc2cc(C(F)(F)F)ccc2Cl)n(Cc2ccccc2)n1	2%	-2%	12µM*	13µM*
CCOC(=O)c1sc(=S)n(-c2ccccc2)c1SC	-14%	3%	13µM*	12µM*
O=C(NN1CC(C(=O)OCc2ccccc2F)CC1=O)c1ccccc1 (stereo not drawn)	10%	-4%	-20%	16%
Cc1ccc(-n2c(SCC(=O)NCc3ccco3)nc3sc4c(c3c2=O)CC(C)(C)SC4)cc1	22%	-4%	?	-7%
CCCCCCCCCn1c2c(c(=N)c3c1CCC3)CCC2	-39%	-124%	0.13µM*	0.29µM*
COc1ccc(Cl)cc1S(=O)(=O)NC(C)C(=O)NCCCn1ccnc1 (stereo not drawn)	.	-5%	13µM*	3%
CCC(=O)c1cn(CC(=O)Nc2cc(C)ccc2C)c2ccccc12	-4%	-4%	?	24%
COc1ccc(CCNC(=O)CCCn2c(=O)c3cccn3c3cccnc32)c(OC)c1OC	-2%	4%	13µM*	?
Cc1cc(C(=O)Nc2c(C)nn(Cc3c(Cl)cccc3Cl)c2C)no1	7%	-1%	1%	36%
Cc1cnc(C(=O)Nc2ccccc2F)cn1	-4%	-8%	149%	.
O=C(CSc1ccc2nnc(-c3ccccn3)n2n1)Nc1cccc(F)c1	12%	-9%	13µM*	?
FC(F)(F)c1cc(N2CCNCC2)c2ccccc2n1	2%	1%	-16%	6%
Cc1nn(-c2ccccc2)c(N2CCCCC2)c1/C=N/NC(=O)c1ccncc1	-3%	1%	?	?
O=C1NC(=O)C(c2cn(-c3ccccc3)nc2-c2ccc(F)cc2)N1 (stereo not drawn)	11%	5%	?	4.7µM*
